Three molecules from PubChem BioAssay can be followed below.

Each structure is given as a SMILES string. Several values for one entry are separate records, joined by “and”; a condition that tells them apart may be missing. Equal entries are not always repeated. Activity calls are given as the source filed them. Cut-off read from the data, not from the text of the source: active = inhibition above about 80%; inactive = the rest.

One assay in a line: growth inhibition of CRL1545 osteosarcoma cells, cell-based, cisplatin and BGB IC20 combos (AID 1671464).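 Note: cells exposed to compound for 96 hours before readout; 0% = vehicle DMSO and 100% = high DMSO killing control.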 The settings on record: at 0.5 µM, stronger effect = higher value.
Regarding `COc1c(N2CC3CCCNC3C2)c(F)cc2c(=O)c(C(=O)O)cn(C3CC3)c12` (stereo not given), the inhibition was 10.4% (inactive) and -25.5% (inactive).

With `Cc1ccc(NC(=O)CCCCCC(=O)Nc2ccccc2N)cc1`, the inhibition is 6.85% (inactive).

For `Nc1ccccc1NC(=O)CCCCCCC(=O)Nc1ccccc1`, the inhibition is 12.1% (inactive) and 5.27% (inactive).

The same assay, now with this note: measured here: with BGB IC20 combination, at 0.5 µM, stronger effect = higher value.
In the case of `COc1c(N2CC3CCCNC3C2)c(F)cc2c(=O)c(C(=O)O)cn(C3CC3)c12` (stereo not given), the inhibition was 13% and -1.64%.

On to `Cc1ccc(NC(=O)CCCCCC(=O)Nc2ccccc2N)cc1`, for which the inhibition is 21.7%.

Regarding `Nc1ccccc1NC(=O)CCCCCCC(=O)Nc1ccccc1`, the inhibition was -6.11% and -18%.

The same assay, now with this note: measured here: with cisplatin IC20 combination, at 0.5 µM, stronger effect = higher value.
With `COc1c(N2CC3CCCNC3C2)c(F)cc2c(=O)c(C(=O)O)cn(C3CC3)c12` (stereo not given), the inhibition is 7.59% and -37.4%.

Turning to `Cc1ccc(NC(=O)CCCCCC(=O)Nc2ccccc2N)cc1`, the inhibition was -2.22%.

`Nc1ccccc1NC(=O)CCCCCCC(=O)Nc1ccccc1`: the inhibition is 19.9% and 16.9%.

Still in this assay, the particulars now being: single agent, at 0.05 µM, stronger effect = higher value.
As for `COc1c(N2CC3CCCNC3C2)c(F)cc2c(=O)c(C(=O)O)cn(C3CC3)c12` (stereo not given), the inhibition is -39.6% and 17%.

Turning to `Cc1ccc(NC(=O)CCCCCC(=O)Nc2ccccc2N)cc1`, the inhibition was -29%.

In the case of `Nc1ccccc1NC(=O)CCCCCCC(=O)Nc1ccccc1`, the inhibition was 13.3% and -6.35%.

The same assay, now with this note: single agent, at 5 µM, stronger effect = higher value.
Regarding `COc1c(N2CC3CCCNC3C2)c(F)cc2c(=O)c(C(=O)O)cn(C3CC3)c12` (stereo not given), the inhibition is -7.8% and 21.6%.

As to `Cc1ccc(NC(=O)CCCCCC(=O)Nc2ccccc2N)cc1`, the inhibition amounted to 60.5%.

On to `Nc1ccccc1NC(=O)CCCCCCC(=O)Nc1ccccc1`, for which the inhibition is 14.5% and 19.2%.
